A selection: hits, their analogues and other compounds. The true share with any hit is near 10%.
NS1 function inh = qHTS Assay for Inhibitors of Influenza NS1 Protein Function | 270,000 compounds, 0.4% hits | Potency, µM (series often up to 46.1 µM), for inactives: at the top dose activity, positive = more growth; also: actives are rising curves; nearly all actives have a fitted effect of over 50% in size
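Recovery from NS1-induced slow growth read by OD600 in budding yeast switched to galactose assay medium (pH 6.0, -URA) at 1:100 dilution. Compound 23 nl per well; the matching strain lacking NS1 serves as control.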
Pf growth 48h = Primary qHTS for delayed death inhibitors of the malarial parasite plastid, 48 hour incubation; 310,000 compounds, 5.9% hits; Potency, µM (titrated, usually from 28.7 µM), for the others: at the highest dose activity change, negative = inhibition, usual class: inhibitors; P. falciparum luciferase growth in erythrocytes, 48 h; AID 504832, 2011; active = well fitted inhibition curve with a large enough effect; inconclusive = small, poorly fitted or top-dose-only effect, or another doubt; inactive = no such curve, though single readings can be large or run the other way; also: % is scaled to controls: 0 for no effect and ±100 for the full control effect
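Cell-based growth assay: transgenic P. falciparum expressing firefly luciferase, cultured in red cells within RPMI 1640 containing 0.5% w/v Albumax, 24 mM bicarbonate and gentamycin. A drop in luciferase activity indicates inhibition.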
SARS PLP yeast = qHTS of Yeast-based Assay for SARS-CoV PLP. S. cerevisiae expressing SARS-CoV PLpro, growth rescue. Potency, µM (titrated, usually from 32.9 µM), for inactives: top-dose activity, positive = growth rescue, actives largely listed as activators. 330,000 compounds, 0.19% hits; also: 0% is about no effect; nearly all actives have a fitted effect of over 55% in size
Pf growth 96h = Primary qHTS for delayed death inhibitors of the malarial parasite plastid, 96 hour incubation; P. falciparum luciferase reporter growth, 96 h; Potency, µM (doses to about 28.7 µM), inactives show at the highest dose activity change, negative = inhibition, most hits filed as inhibitors; 320,000 compounds, 6.9% hits; AID 504834, 2011; active = well fitted inhibition curve with a large enough effect; inconclusive = small, poorly fitted or top-dose-only effect, or another doubt; inactive = no such curve, though single readings can be large or run the other way; also: % is scaled to controls: 0 for no effect and ±100 for the full control effect
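Two-generation exposure (96 h) targets delayed-death phenotype. Reporter parasites carrying integrated firefly luciferase, in red cells at 2% hematocrit and 0.05% parasitemia final, kept at 37 C, 5% CO2; luminescence loss indicates inhibition.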
Numbers without * were called inactive; ? = inconclusive; / = no result given; ! = not active in a repeat; [ ] = remark or other dose. Unless noted, calls follow the shape of the full dose curve. Potency is read from the fitted curve at half-maximal effect.

SMILES | NS1 function inh | Pf growth 48h | SARS PLP yeast | Pf growth 96h
CCn1c(SCC(=O)NC2CCCCC2)nnc1-c1cccnc1 | -4% | -2% | -3% | 11%
C[C@]12CCC(=O)C=C1CC[C@@H]1[C@@H]2[C@@H](O)C[C@@]2(C)[C@H]1CC[C@]2(O)C(=O)COC(=O)CCC(=O)O | 0% | 13µM*! | -5% | 12µM*!
COc1ccc(OC)c(NC(=O)CSc2nnc(-c3cccnc3)s2)c1 | / | -17% | 0% | -7%
Cc1ccc(NC(=O)CCNS(=O)(=O)c2ccccc2)cc1S(=O)(=O)N1CCOCC1 | / | ? | -2% | ?
CCOc1ccc(CC(=O)Nc2c(C(=O)Nc3ccccc3)oc3ccccc23)cc1OCC | 11% | -1% | -1% | 0.93µM*
CC(C)N(C(=O)COC(=O)[C@@H]1CC(O)CN1S(=O)(=O)c1ccc(C(C)(C)C)cc1)C(C)C (stereo partly specified) | / | 4.1µM* | 3% | 6.6µM*
CC(=O)c1c(C)[nH]c(C(=O)OCC(=O)N2CCN(S(=O)(=O)c3ccc(C)cc3C)CC2)c1C | -1% | / | 25% | 8.3µM*
C#CCOCCOCCOCCNc1nc(N2CCN(C(=O)CCCCCCCCCCNC(=O)[C@@H](CCC(=O)O)n3cc(CCCCCN)nn3)CC2)nc(N2CCN(C(=O)CCCCCCCCCCNC(=O)[C@H]([C@@H](C)CC)n3cc(CCCCCN)nn3)CC2)n1 | / | 2.1µM* | 2% | 1.5µM*
Cc1cc(C)nc(N2CCCC(C(=O)NCCc3ccccc3F)C2)n1 (stereo unspecified) | -4% | 5% | -7% | -18%
CC(OC(=O)CCN=C1NS(=O)(=O)c2ccccc21)C(=O)N(C)C1CCCCC1 (stereo unspecified) | / | ? | 1% | -4%
COC(=O)C(CCSC)NC(=O)Cn1ncc2c(=O)oc3ccccc3c21 (stereo unspecified) | -1% | / | 4% | 12µM*
O=C1CN(C(=O)CSc2nc3ccccc3c(=O)n2Cc2ccc(F)cc2)c2ccccc2N1 | ? | 12µM* | 14% | 2.6µM*
Cc1ccccc1C(=O)NNC(=O)CSc1nc2ccccc2c(=O)[nH]1 | -1% | 36% | 0% | 57%
Cc1cccc(C(C)(C)C)c1OCCCCN1CCCC1 | -5% | / | -2% | 9.3µM*
Cn1nnnc1Sc1ncnc2scc(-c3ccsc3)c12 | / | / | -4% | /
Cc1ccccc1NC(=O)c1cccc(S(=O)(=O)N2CCOCC2)c1 | 8% | 21% | -4% | ?
CCCCN1CC(=O)N2[C@H]3c4cc(OC)ccc4OC[C@@H]3[C@H](C(=O)OCC)[C@]2(C)C1=O | / | -21% | 4% | ?
CCCC(=O)N1CCN(c2ccc(NC(=O)c3cc4ccccc4o3)cc2Cl)CC1 | -68% | 1.5µM* | -4% | 7%
O=c1[nH]c(CSc2cccc[n+]2[O-])nc2ccccc12 | -65% | 13µM* | -7% | ?
O=C(Cn1c(=O)n2ncnc2c2c3c(sc21)CCCC3)c1ccccc1 | 9% | 12µM* | -1% | /
C#CCOCCOCCOCCNc1nc(N2CCN(C(=O)[C@H]([C@@H](C)CC)n3cc([C@@H](N)CC(C)C)nn3)CC2)nc(N2CCN(C(=O)[C@H](Cc3ccc(O)cc3)n3cc([C@@H](N)C(C)CC)nn3)CC2)n1 (stereo partly specified) | 0% | 5.2µM* | -1% | 5.2µM*
O=C(NCCCN1CCOCC1)c1cc(-c2ccc(F)cc2)on1 | -3% | 45% | 5% | 32%
Cc1ccccc1OCCCCc1c(C)n[nH]c1C | -101% | -15% | ? | 49%
CC(C)(C)C1=Nn2c(nnc2-c2ccccn2)SC1 | 19% | / | 7% | 8.3µM*
O=C1c2[nH]nc(-c3ccccc3O)c2C(c2ccc(F)cc2)N1Cc1ccco1 (stereo unspecified) | ? | ? | -21% | /
SMILES | NS1 function inh | Pf growth 48h | SARS PLP yeast | Pf growth 96h
COc1cc(OC)cc(C(=O)Nc2ccc(Cn3ccnc3)cc2)c1 | 9% | ? | 0% | 22%
O=c1c(-c2ccc3c(c2)OCCO3)coc2c(CN3CCOCC3)c(O)ccc12 | -3% | -30% | 2% | 12µM*
CC(=O)Nc1c(-c2cc(=O)oc3cc(C)ccc23)oc2ccccc12 | -3% | ? | 0% | ?
CC(=NNC(=O)Cn1ccc(C(F)(F)F)n1)c1ccc(-n2ccnc2)cc1 | / | / | -4% | /
CCOC(=O)C1=C(COC(=O)c2ccc(C)c(S(=O)(=O)N3CCOCC3)c2)NC(=O)NC1C (stereo unspecified) | / | ? | 1% | 5%
CCC(c1nnnn1C(C)(C)C)N1CCN(c2cc(Cl)ccc2C)CC1 (stereo unspecified) | -59% | ? | -5% | 0.15µM*
CCOC(=O)C1=C(c2ccccc2)Nc2nc(C)nn2C1c1cccc(OC)c1OC (stereo unspecified) | -36% | 12µM* | 3% | 9.3µM*
COc1cccc(NC(C)C(=O)Nc2cc([N+](=O)[O-])ccc2Cl)c1 (stereo unspecified) | / | -26% | -10% | 15µM*
Cn1c(=O)c2c(nc(N3CCN(c4ccc([N+](=O)[O-])cc4)CC3)n2C)n(C)c1=O | 0% | ? | 0% | ?
COc1ccc(CCNC(=O)c2cccc(S(=O)(=O)N3CCCCCC3)c2)cc1 | / | -32% | -13% | ?
CCN(C(=O)CSc1nc(N)cc(N)n1)C1CCS(=O)(=O)C1 (stereo unspecified) | 7% | 17% | 0% | 29%
COc1ccc(CCN(C(=O)c2ccco2)C(C(=O)NC2CCCC2)c2ccncc2)cc1OC (stereo unspecified) | 0% | -25% | 1% | 27%
CCOC(=O)C1(Cc2cccc(Cl)c2)CCCN(C(=O)c2cc(C(C)C)nn2C)C1 (stereo unspecified) | -39% | ? | -3% | -7%
CSc1nc(N)c(C(=O)Nc2ccc([N+](=O)[O-])cc2)s1 | 3% | 6% | ? | 0%
CC(=O)Nc1cccc(NC(=O)CCN2C(=O)c3ccccc3S2(=O)=O)c1 | / | -8% | ? | 3%
CCN(CC)C(=O)c1ccc(NC(=O)c2cccc(S(=O)(=O)N3CCN(Cc4ccccc4)CC3)c2)cc1 | / | 10µM* | 4% | 12µM*
Cc1ccccc1NC(=O)Cc1nc(CSc2nnc(C3CCCCC3)n2N)cs1 | 4% | 13µM* | 3% | 7.4µM*
C[C@H]1CC(C)(C)C[C@@](OCCN2CCCCC2)(c2ccccc2)C1 | -16% | / | / | /
Cc1cc(C)c(C#N)c(Nc2ccccc2)n1 | 6% | 9% | 10% | ?
CC1CCN(S(=O)(=O)c2ccc(C(=O)Nc3ccccc3-c3nc4ccccc4[nH]3)cc2)CC1 | -5% | 4.1µM* | 15% | 7.4µM*
OCCCN1CCN(CCOc2ccccc2-c2ccccc2)CC1 | 1% | ? | -6% | 10µM*
COc1cc(NC(=O)CN2C(=O)COc3ccc(S(=O)(=O)N4CCCCC4)cc32)cc(OC)c1 | -3% | ? | -1% | 10µM*
O=[N+]([O-])c1cccc(S(=O)(=O)Nc2cccc(-c3ccc(N4CCCC4)nn3)c2)c1 | / | ? | 12% | 6.6µM*
CCc1ccccc1NC(=O)CCC(=O)N1CCSc2ccccc21 | 7% | -10% | -3% | 4.1µM*
Cc1cccc(Cl)c1NC(=O)N1CCCN(c2nc3ccc(Cl)cc3s2)CC1 | -3% | ? | -2% | ?
COc1cccc(OCc2cc(C3Nc4ccccc4C(=O)N3Cc3ccco3)ccc2OC)c1 (stereo unspecified) | 16% | 8.3µM* | -8% | -7%
Cc1cc(=S)[nH]c(=S)[nH]1 | 0% | 32% | -1% | 44%
CCOc1ccc(N(CC(=O)NC2CC2)S(=O)(=O)c2ccc(C)cc2)cc1 | 0% | -12% | 3% | 2%
CCN1CCN(Cc2ccc(NC(=O)c3cc(NC(=O)c4cc5cccc(OC)c5o4)cc(OC)c3)cc2C(F)(F)F)CC1 | -35% | 0.83µM* | 0% | 0.29µM*

Assay outcomes from PubChem.
